{
  "source": "PubChem BioAssay (Tox21)",
  "note": "“And” between values parts separate entries of the source, which are not always exact repeats. Equal values may be shown once. Inconclusive results are not listed. Entries that show only a call come without a potency. The source made the active and inactive calls. Calls follow the shape of the dose curve; as a rule, active = well fitted cell-killing curve with a large enough effect in the repeat runs; inconclusive = weak or mixed curves, or effect the other way; inactive = flat fitted curve, though single readings scatter. Potency is read from the fitted curve at half-maximal effect.",
  "data": [
    {"experiment": "qHTS assay to identify small molecule antagonists of the androgen receptor (AR) signaling pathway using the MDA cell line - cell viability counter screen (AID 743041; also: nearly all actives have a fitted effect of over 45% in size)", "conditions": "MDA-kb2 viability, CellTiter-Fluor, 16 h, cells co-treated with R1881 androgen agonist; series mostly up to 70.3 µM; viability change, negative = cytotoxic: at the top concentration", "description": "National Center for Advancing Translational Sciences [NCATS]\nNIH Chemical Genomics Center [NCGC]\nU.S. Environmental Protection Agency [EPA]\nNational Institutes of Environmental Health Sciences [NIEHS]\nNational Toxicology Program [NTP]\nU.S. Food and Drug Administration [FDA]\nAndrogen receptor (AR), a nuclear hormone receptor, plays a critical role in AR-dependent prostate cancer and other androgen related diseases. Endocrine disrupting chemicals (EDCs) and their interactions with steroid hormone receptors like AR may cause disruption of normal endocrine function as well as interfere with metabolic homeostasis, reproduction, developmental and behavioral functions. To identify the compounds that inhibit AR signaling, MDA-kb2 AR-luc cell line (from ATCC, deposited by Wilson et al.) was used to screen the Tox21 10K compound library. MDA-kb2 AR-luc cell line is human breast carcinoma cell line that was stably transfected with a luciferase reporter gene under control of the MMTV promoter containing response elements for both androgen receptor (AR) and glucocorticoid receptor (GR). The cytotoxicity of the Tox21 compound library against the MDA-kb2 AR-luc cell line was tested in parallel by measuring the cell viability using CellTiter-Fluor assay (Promega, Madison, WI) in the same wells.\nTox21 Assay Protocol Summary:\nMDA-kb2 AR-luc cells were dispensed at 3,000 cells/4 uL/well of culture medium into white wall/solid-bottom 1536-well plates using a Multidrop Combi (ThermoFisher Scientific, Waltham, MA) dispenser. After the assay plates were incubated at a 37C and 0% CO2 for 5 hr, 23 nL of compounds dissolved in DMSO, positive controls or DMSO only was transferred to the assay plate by a Pintool station (Kalypsys, San Diego, CA), followed by addition of 1 uL of agonist (R1881) in culture medium using a Bioraptr Flying Reagent Dispenser (FRD) workstation (Beckman Coulter, Indianapolis, IN, USA). The plates were incubated at a 37C and 0% CO2 for 16 h. After 15.5 h incubation, 1uL of CellTiter-Fluor reagent (Promega) was added using a Bioraptr FRD to each plate for measuring cytotoxicity. The fluorescence intensity was quantified on a ViewLux plate reader (PerkinElmer, Shelton, CT) following 30 min incubation at 37C and 0% CO2.", "values": [
      {"smiles": "Cc1cn([C@H]2C=C[C@@H](CO)O2)c(=O)[nH]c1=O", "Potency": "inactive"},
      {"smiles": "CCc1nc(N)nc(N)c1-c1ccc(Cl)cc1", "Potency": "inactive"},
      {"smiles": "CNNCc1ccc(C(=O)NC(C)C)cc1", "Potency": "inactive"},
      {"smiles": "CCN(CC)C(=O)c1cccc(C)c1", "Potency": "inactive"},
      {"smiles": "CC(=O)CCC(=O)O", "Potency": "inactive"},
      {"smiles": "Cc1cc(C)nc(NS(=O)(=O)c2ccc(N)cc2)n1", "Potency": "inactive"},
      {"smiles": "COc1cccc(O)c1O", "viability change, negative = cytotoxic": "-0.0735% [at 95 µM] (inactive)"},
      {"smiles": "C=C(C)C(=O)OCC(C)O", "note": "(stereo not given)", "Potency": "inactive"},
      {"smiles": "CCCCCCCC(=O)OCC(COC(=O)CCCCCCC)OC(=O)CCCCCCC", "Potency": "inactive"},
      {"smiles": "O=CC(=O)c1ccccc1", "viability change, negative = cytotoxic": "1.2% (inactive)"},
      {"smiles": "CC(C)c1c(C(=O)Nc2ccccc2)c(-c2ccccc2)c(-c2ccc(F)cc2)n1CC[C@@H](O)C[C@@H](O)CC(=O)O", "Potency": "inactive"},
      {"smiles": "CC(=O)C(=O)O", "Potency": "inactive"},
      {"smiles": "Cc1c(C(=O)O)c(O)cc2c1C(=O)c1c(O)c([C@@H]3O[C@H](CO)[C@@H](O)[C@H](O)[C@H]3O)c(O)c(O)c1C2=O", "Potency": "59.6 µM (active) and 27.3 µM (active)"},
      {"smiles": "O=C1O[C@H]([C@@H](O)CO)C(O)=C1O", "Potency": "inactive"},
      {"smiles": "C1=CC2C3C=CC(C3)C2C1", "note": "(stereo not given)", "viability change, negative = cytotoxic": "-12.1% (inactive)"},
      {"smiles": "CCCc1cc(=O)[nH]c(=S)[nH]1", "Potency": "inactive"},
      {"smiles": "CC12CCC(CC1)C(C)(C)O2", "Potency": "inactive"},
      {"smiles": "CC(=O)CC(c1ccccc1)c1c(O)c2ccccc2oc1=O", "note": "(stereo not given)", "Potency": "inactive"},
      {"smiles": "NS(=O)(=O)O", "Potency": "inactive"},
      {"smiles": "NC1CCCCC1", "Potency": "inactive"},
      {"smiles": "CC(O)(P(=O)(O)O)P(=O)(O)O", "Potency": "inactive"},
      {"smiles": "NC(=O)c1cccnc1", "Potency": "inactive"},
      {"smiles": "Cc1ncc([N+](=O)[O-])n1C", "Potency": "inactive"},
      {"smiles": "CCCC[P+](CCCC)(CCCC)CCCC", "viability change, negative = cytotoxic": "-20% [at 95 µM] (inactive)"},
      {"smiles": "NC(CO)(CO)CO", "Potency": "inactive"},
      {"smiles": "CN1CCC[C@H]1c1cccnc1", "Potency": "inactive"},
      {"smiles": "Nc1c2c(nc3ccccc13)CCCC2", "Potency": "inactive"},
      {"smiles": "O=C1NS(=O)(=O)c2ccccc21", "Potency": "inactive"},
      {"smiles": "CN(C)C(=S)SC(=S)N(C)C", "Potency": "6.99 µM (active) and 6.27 µM (active) and 1.22 µM (active)"},
      {"smiles": "CC(C)C(=O)Nc1ccc([N+](=O)[O-])c(C(F)(F)F)c1", "viability change, negative = cytotoxic": "-15.8% (inactive)"},
      {"smiles": "O=S1(=O)OC(c2ccc(O)cc2)(c2ccc(O)cc2)c2ccccc21", "Potency": "48.6 µM (active) and 61.1 µM (active)"},
      {"smiles": "CN1CCc2cccc3c2[C@H]1Cc1ccc(O)c(O)c1-3", "viability change, negative = cytotoxic": "1.03% [at 95 µM] (inactive)"},
      {"smiles": "Oc1ccccc1", "Potency": "inactive"},
      {"smiles": "F[B-](F)(F)F", "Potency": "inactive"},
      {"smiles": "O=C1c2c(O)cccc2Cc2cccc(O)c21", "Potency": "inactive"},
      {"smiles": "CN(N=O)C(=O)N[C@@H]1[C@@H](O)[C@H](O)[C@@H](CO)O[C@@H]1O", "Potency": "inactive"},
      {"smiles": "CCCCCCCCCCCC[N+](C)(C)Cc1ccccc1", "Potency": "29.8 µM (active) and 23.9 µM (active) and 37.4 µM (active)"},
      {"smiles": "COc1ccc(CN(CCN(C)C)c2ccccn2)cc1", "Potency": "inactive"},
      {"smiles": "CCCCOC(=O)c1ccc(O)cc1", "Potency": "inactive"},
      {"smiles": "O=C1OC2(c3ccccc31)c1cc(Br)c(O)c(Br)c1Oc1c2cc(Br)c(O)c1Br", "Potency": "11.9 µM (active) and 7.81 µM (active) and 17.7 µM (active)"}
    ]}
  ]
}
